Inconclusive results are not listed. Unmarked numbers belong to inactive results. Calls follow the shape of the full dose curve.
Experiment: qHTS for Inhibitors of Cell Surface uPA Generation: Wild-type Protective Antigen (WT-PrAg) Counterscreen for Cherry-picked Compounds; also: 0% is about no effect
Settings: cells, WT protective antigen toxicity counterscreen; series mostly up to 115 µM; activity (protection): at the top concentration

Row | Structure (SMILES) | activity (protection) [%]
1 | CCc1cc(CC)c(/C=N/NC(N)=O)c(CC)c1 | -1.8
2 | O=C(Nc1ccc(N2CCOCC2)cc1)c1ccc(Cl)c(S(=O)(=O)N2CCCC2)c1 | -0.904
3 | C[C@@H](C(=O)Nc1ccc2ccccc2c1)[C@@H]1C[C@@]1(C)[C@@H](NC(=O)c1cccnc1)c1ccccc1 | -2.34
4 | O=C(Nn1cnnc1)c1ccc(Cl)c(Cl)c1 | -0.404
5 | COc1ccc(NC(=O)c2cccnc2N2CCOCC2)cc1 | 0.0263
6 | Cc1ccc(/C=C/C(=O)O)cc1S(=O)(=O)N1CCc2ccccc21 | -1.49
7 | NC(=O)CC(NC(=O)Cc1cccc2ccccc12)c1ccc(N2CCN(c3ccc(F)cc3)CC2)c([N+](=O)[O-])c1 (stereo not given) | -0.604
8 | CNS(=O)(=O)c1cc(-c2nnc(Nc3ccc(CC(N)=O)cc3)c3ccccc23)ccc1C | -0.139
9 | Oc1c(N=NC(=S)Nc2ccccc2F)c2ccccc2n1Cc1ccccc1Cl | -0.848
10 | CC(=O)Oc1ccc(OC(C)=O)c(SCCCCCCl)c1 | -2.59
11 | O=[N+]([O-])c1cccc(-c2noc(-c3cccs3)n2)c1 | 3.04
12 | COc1ccc(OC)c(S(=O)(=O)N2CCN(Cc3ccccc3)CC2)c1 | 0.596
13 | O=S(=O)(NCC(c1cccnc1)N1CCOCC1)c1ccccc1 (stereo not given) | -1.02
14 | Cc1cc(NC(=O)COc2cccc([N+](=O)[O-])c2)no1 | -1.25
15 | COc1ccc(CC(=O)OCC(=O)NNC(=O)c2ccccc2)cc1 | -1.54
16 | C=C(C(=O)O)C1CCC2(C)CCCC(C)(O)C2C1 (stereo not given) | -0.0048
17 | O=C(NC[C@H]1CCCO1)c1cccc2c1C(=O)c1ccc(-c3ccc(F)cc3OCc3ccccc3)cc1S2(=O)=O | -1.01
18 | CCCCn1c(N)c(N(Cc2ccccc2OC)C(=O)COc2ccc(C)cc2)c(=O)[nH]c1=O | -0.778
19 | CC(C)(C)OC(=O)N(Cc1ccccc1)Cc1ccccc1OCc1cccc(NC(=O)C2CC2)c1 | -1.87
20 | COc1ccccc1NNC(=O)C(O)(c1ccccc1OC)c1ccccc1OC | 1.06

Row | Structure (SMILES) | activity (protection) [%]
21 | Cc1ccc2cc(C=O)c(Cl)nc2c1 | -0.682
22 | CCc1nnc(NC(=O)CSc2nnnn2-c2cccc(C(C)=O)c2)s1 | -0.331
23 | C[C@H](CO)N1C[C@H](C)[C@@H](CN(C)C(=O)Nc2ccccc2)Oc2ccc(NC(=O)Cn3cnnn3)cc2C1=O | -0.0378
24 | CC(=O)c1ccc(NC(=O)Nc2ccc(Br)cc2C)cc1 | 1.01
25 | Cc1ccccc1O | -0.342
26 | Cc1ccc2c(c1)N(CC(=O)NCCCc1ccccc1)C(=O)c1cccnc1O2 | 2.62
27 | CCOC(=O)C1(CCOc2ccccc2)CCN(Cc2ccc(O)c(OC)c2)CC1 | -2.28
28 | COc1ccc2nc3c(cc2c1)c(NC(=O)C1CCCO1)nn3CC(C)C (stereo not given) | 1.84
29 | O=C1CCCc2ccccc2N1Cc1ccc(F)cc1 | -1.1
30 | CC(C)NC(=O)NC(=O)CN1C(=O)NC(Cc2c[nH]c3ccccc23)C1=O (stereo not given) | -0.356
31 | COc1ccc(C)cc1NC(=O)CSCc1cc(=O)n2c(C)csc2n1 | 0.0603
32 | COCCn1c(SCC(=O)Nc2ccc(F)cc2)nc2ccccc2c1=O | 4.62
33 | CC1(CC(=O)N/N=C/c2cc(Br)c(O)cc2O)OCCO1 | -2.29
34 | COc1cc2c(cc1OC)CN(C(=O)c1ccc(-c3ccccc3)cc1)CC2 | -2.51
35 | CCN(C1CCS(=O)(=O)C1)S(=O)(=O)c1ccc2ccccc2c1 (stereo not given) | -0.166
36 | CS(=O)(=O)Nc1cccc(C2=NN(S(=O)(=O)c3ccccc3)C(c3ccco3)C2)c1 (stereo not given) | -0.967
37 | Cc1cc(C)cc(S(=O)(=O)c2cn(C)c3cc(N4CCN(C)CC4)c(F)cc3c2=O)c1 | -0.207
38 | CC(=O)NC(=S)Nc1ccc([N+](=O)[O-])cc1C | 4.08
39 | [N-]=[N+]=NC1C[C@H](n2ccc(=O)[nH]c2=O)O[C@@H]1CO (stereo not given in full) | -0.831
40 | CC(C)N1CCc2c(sc(NC(=O)CCc3ccccc3)c2C(N)=O)C1 | 4.95

Reference: PubChem BioAssay AID720518 (National Center for Advancing Translational Sciences (NCATS), 2013)
